Screen size: about 5,500 compounds; about 2,000 (36%) were called active. Roughly 18% stayed inconclusive and do not appear here. Rule as the data show it: active = normalized growth mostly below about 0.91 (no sharp cut-off); inconclusive = no clear call, values can overlap the other calls; inactive = mostly above about 0.92. This is one part of the list.
Experiment: chemical genetic growth profiling, strain panel (AID 1159580);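 also: tested at 20 µM; growth read once vehicle control cultures reached saturation at 30 °C; 1 = growth at the plate median or of vehicle wells; lower values mean less growth of the strain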
Conditions: S. cerevisiae deletion strains, growth OD

Measured: normalized growth

O=c1ccc2ccc(O)c(O)c2o1
inactive: locus YAL021C, strain ccr4, active compounds read low 1.01 | locus YAL026C, strain drs2, active compounds read low 1.01 | locus YAL030W, strain snc1, active compounds read low 1.01 | locus YAL040C, strain CLN3, active compounds read low 0.995 | locus YBL061C, strain skt5, active compounds read low 1 | locus YBR009C, strain hhf1, active compounds read low 1 | locus YBR023C, strain chs3, active compounds read low 1 | locus YBR171W, strain sec66, active compounds read low 1 | locus YBR231C, strain swc5, active compounds read low 0.98 | locus YBR279W, strain paf1, active compounds read low 1.01 | locus YCL011C, strain gbp2, active compounds read low 1.03 | locus YCL016C, strain dcc1, active compounds read low 0.996 | locus YCL061C, strain MRC1 (second series), active compounds read low 0.999 | locus YCL069W, strain vba3, active compounds read low 1.01 | locus YCR088W, strain abp1, active compounds read low 1.01 | locus YDL005C, strain med2, active compounds read low 1 | locus YDL040C, strain nat1, active compounds read low 1.01 | locus YDR001C, strain nth1, active compounds read low 1.02 | locus YDR069C, strain doa4, active compounds read low 0.982 | locus YDR137W, strain rgp1, active compounds read low 0.982 | locus YDR150W, strain NUM1, active compounds read low 0.998 | locus YDR159W, strain sac3, active compounds read low 0.966 | locus YDR195W, strain ref2 0.989 | locus YDR297W, strain sur2, active compounds read low 1 | locus YDR334W, strain swr1, active compounds read low 1.01 | locus YDR335W, strain msn5, active compounds read low 1.02 | locus YDR363W, strain ESC2, active compounds read low 0.961 | locus YDR392W, strain spt3, active compounds read low 0.934 | locus YEL003W, strain gim4, active compounds read low 1 | locus YEL037C, strain rad23, active compounds read low 1.01 | locus YEL061C, strain CIN8 (second series), active compounds read low 1.01 | locus YER002W, strain NOP16, active compounds read low 0.996 | locus YER015W, strain faa2, active compounds read low 0.999 | locus YER016W, strain bim1, active compounds read low 1.02 | locus YER111C, strain swi4, active compounds read low 0.999 | locus YER155C, strain BEM2 (second series), active compounds read low 1 | locus YFR010W, strain ubp6, active compounds read low 1.01 | locus YGL167C, strain pmr1, active compounds read low 1.01 | locus YGL173C, strain kem1, active compounds read low 1 | locus YGL227W, strain vid30, active compounds read low 1.01 | locus YGL240W, strain doc1, active compounds read low 0.986 | locus YGL253W, strain hxk2, active compounds read low 1.03 | locus YGR078C, strain PAC10, active compounds read low 0.994 | locus YGR229C, strain SMI1, active compounds read low 1.03 | locus YHR013C, strain ard1, active compounds read low 0.997 | locus YHR027C, strain rpn1, active compounds read low 1 | locus YHR030C, strain SLT2, active compounds read low 0.98 | locus YHR079C, strain IRE1, active compounds read low 0.96 | locus YHR142W, strain chs7, active compounds read low 1.05 | locus YJL092W, strain hpr5, active compounds read low 1.01 | locus YJL095W, strain BCK1 (second series), active compounds read low 1 | locus YJL095W, strain BCK1, active compounds read low 0.978 | locus YJL115W, strain asf1, active compounds read low 1.01 | locus YJL129C, strain trk1, active compounds read low 0.999 | locus YJL154C, strain vps35, active compounds read low 1.01 | locus YJL164C, strain tpk1, active compounds read low 1 | locus YJL166W, strain qcr8, active compounds read low 1.02 | locus YJL187C, strain SWE1, active compounds read low 1.02 | locus YJR066W, strain TOR1, active compounds read low 0.924 | locus YJR075W, strain HOC1, active compounds read low 1.05 | locus YKL160W, strain elf1, active compounds read low 1 | locus YKR026C, strain gcn3, active compounds read low 1.01 | locus YKR091W, strain srl3, active compounds read low 1.01 | locus YLL001W, strain dnm1, active compounds read low 0.996 | locus YLL026W, active compounds read low 1 | locus YLL041C, strain sdh2, active compounds read low 1.01 | locus YLR027C, strain aat2, active compounds read low 0.993 | locus YLR113W, strain HOG1, active compounds read low 1.01 | locus YLR221C, strain rsa3, active compounds read low 0.991 | locus YLR258W, strain gsy2, active compounds read low 1.01 | locus YLR262C, strain YPT6 (second series), active compounds read low 1.02 | locus YLR320W, strain mms22, active compounds read low 1.01 | locus YLR342W, strain FKS1, active compounds read low 1.01 | locus YLR357W, strain rsc2, active compounds read low 1 | locus YLR370C, strain arc18, active compounds read low 1.01 | locus YLR384C, strain iki3, active compounds read low 0.981 | locus YML120C, strain ndi1, active compounds read low 1 | locus YMR058W, strain fet3, active compounds read low 1.01 | locus YMR125W, strain sto1, active compounds read low 1 | locus YMR129W, active compounds read low 1.01 | locus YMR205C, strain PFK2, active compounds read low 1.01 | locus YMR231W, strain pep5, active compounds read low 0.998 | locus YMR307W, strain GAS1, active compounds read low 1.03 | locus YNL071W, strain lat1, active compounds read low 1.02 | locus YNL153C, strain GIM3, active compounds read low 1.2 | locus YNL175C, strain NOP13, active compounds read low 0.974 | locus YNL183C, strain NPR1, active compounds read low 0.94 | locus YNL197C, strain WHI3, active compounds read low 0.979 | locus YNL209W, strain ssb2, active compounds read low 0.994 | locus YNL224C, strain SQS1, active compounds read low 0.99 | locus YNL248C, strain rpa49, active compounds read low 1.04 | locus YNL322C, strain KRE1 (second series), active compounds read low 0.994 | locus YNR049C, strain mso1, active compounds read low 0.999 | locus YOR001W, strain rrp6, active compounds read low 0.979 | locus YOR070C, strain gyp1, active compounds read low 0.991 | locus YOR080W, strain dia2, active compounds read low 0.986 | locus YOR083W, strain WHI5 (second series), active compounds read low 1.02 | locus YOR083W, strain WHI5, active compounds read low 0.999 | locus YOR106W, strain vam3, active compounds read low 0.99 | locus YOR231W, strain MKK1, active compounds read low 0.966 | locus YOR265W, strain rbl2, active compounds read low 1.01 | locus YOR270C, strain vph1, active compounds read low 1 | locus YOR290C, strain snf2, active compounds read low 0.98 | locus YPL051W, strain arl3, active compounds read low 1 | locus YPL078C, strain atp4, active compounds read low 1.01 | locus YPL106C, strain sse1, active compounds read low 0.967 | locus YPL240C, strain hsp82, active compounds read low 1.01 | locus YPL256C, strain CLN2, active compounds read low 0.989
